Compounds without any hit were thinned out: in the full panel of roughly 83,000, 20% have a hit.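 Negative percent growth values reflect cell death: -40 means 40% of the cells present at the start died, and -100 means all died.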 A number with no mark means an inactive call. The source made the active and inactive calls. How the source made its calls: active means growth percent below 10; inactive means the rest.
Test system: HL-60(TB) leukemia
Experiment: NCI-60 one-dose screen, 48 h (100 = growth as untreated, 0 = no growth, -100 = all killed)
Conditions: 10 µM unless noted

Row | Structure (SMILES) | growth
1 | COc1ccc(-c2nc3ccc(-c4nnc(SCC(=O)Nc5ccc(C(=O)/C=C/c6ccc(Cl)cc6)cc5)o4)cc3[nH]2)cc1OC | 88.7%
2 | Brc1ccccc1/C=N/Nc1nc(N/N=C/c2ccccc2Br)nc(N2CCOCC2)n1 | 80.5%
3 | Cc1cccc2sc(/N=C(\N)C(Br)Br)nc12 | 0.778% (active)
4 | COc1cc(-c2nc(SCc3ccc(C)cc3)[nH]c(=O)c2C#N)ccc1OCc1ccccc1 | 137%
5 | CS(=O)(=O)Nc1cc(-c2ccc3ncc(C#N)c(NCc4ccccc4)c3c2)cnc1Cl | -29.2% (active)
6 | COc1cc(C2CC(c3ccc(Nc4nc(NCCO)nc(Nc5ccc(Cl)cc5)n4)cc3)=Nc3c(N)nc(N)nc3N2)cc(OC)c1OC (configuration not stated) | 25%
7 | Cc1ccc(NC(=O)CNc2cc(C(N)=O)cc(F)c2C)c(Cl)c1 | 133%
8 | CCOC(=O)c1cccnc1Nc1ccc(NC(=O)Nc2ccc(Cl)c(C(F)(F)F)c2)cc1 | 29.4%
9 | CN1CCN(c2ccc(/C=N/Nc3nc4ccccc4c(=O)n3-c3ccccc3)cc2)CC1 | 113%
10 | COc1cccc(N2CCN(C3=C(Cl)C(=O)c4ncccc4C3=O)CC2)c1 | 9.82% (active)
11 | Oc1[nH]c2ccc(Cl)cc2c1N=Nc1nc(N=Nc2c(O)[nH]c3ccc(Cl)cc23)nc(N2CCCCC2)n1 | 71.5%
12 | Cc1nn(-c2ccccc2)c2ncnc(N/N=C/c3ccccc3O)c12 | -7.88% (active)
13 | COc1ccc(-c2nnc(/N=C3/C(=O)Nc4ccc(Br)cc43)o2)cc1 | 60.4%
14 | COc1ccc(-c2cc(-c3ccc(Cl)cc3)nc3nc(N)nn23)cc1 | 72.2%
15 | Cc1ccc(-c2nc(SCC(=O)c3ccccc3)nc(Nc3ccc(S(N)(=O)=O)cc3)c2C#N)cc1 | 95.9%
16 | CCc1ccc(NC(=O)N[C@@H](Cc2cccc(F)c2)C(=O)N[C@@H]2C(=O)N3CCC[C@H]3C(=O)N3CCCC[C@H]3C(=O)N[C@@H](C)C(=O)N3C[C@H](C)C[C@H]3C(=O)O[C@H]2C)c(F)c1 | 8.27% (active)
17 | COc1cc(-c2nn(C(C)(C)C)cc2-c2ccnc(NCCCNS(=O)(=O)c3ccc(C)cc3)n2)ccc1Cl | 108%

— PubChem BioAssay (NCI)
